Assay [1] in a line: liver-stage malaria parasite growth inhibition, primary screen, cell-based, HepG2, luciferase luminescence, HepG2 viability (AID 624349; in the data active means parasite load remaining mostly below about 12%, no sharp cut-off; inactive means mostly above about 10%;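 further: 100% = mean of DMSO negative control wells on the same plate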). The note with it: P. berghei liver stage in HepG2, luciferase luminescence, concentration not given here; parasite load remaining: stronger effect = lower value; viability: measured here: HepG2 viability without parasites.
A short description of assay [2]: sensitizers of A549 cells to miR-34 induction, primary screen, imaging, A549 dox-inducible miR-34, nuclei and caspase counts (AID 1347080). The note with it: A549 miR-34 inducible, Hoechst nuclei count, 48 h.
Assay [3] in a line: survival rescue of mitochondrial mutant cells in low glucose, primary screen, MELAS cybrids, Rieske KO mouse fibroblasts, CellTiter-Glo (AID 1508586;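 active means mean z-score across replicates of 1.96 or higher in either the MELAS or the Rieske mutant cell line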;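 further: z relative to plate mean and SD of compound and empty wells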). For orientation: Cellular ATP, detected with luciferase, serves as a proxy for viable cell number.
A short description of assay [4]: polyglutamine-triggered caspase-3 activation inhibitors, cell-based (AID 1583). The note with it: polyglutamine-induced caspase-3 activation, cell assay; stronger effect = higher value;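 tested at 10 µM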.
Assay [5] in a line: suppressors of polyQ aggregation in yeast, 75Q-TubU reporter (AID 1593). The note with it: Yeast 75Q polyglutamine aggregation reporter.
Assay [6] is described as follows: rescue of polyQ-huntingtin neuronal dysfunction in worms, whole organism, C. elegans mechanosensory neurons, N-terminal huntingtin (AID 1599). The following applies: touch response, stronger effect = higher value.
Assay [7] in a line: inhibitors of mitochondrial cytochrome c release, biochemical, purified mitochondria (AID 1603).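 Further: mouse liver mitochondria challenged with calcium chloride; signal normalized to the plate average as 100%.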 The note with it: stronger effect = lower value.
Assay [8] in a line: inhibitors of polyQ protein aggregation (AID 1604). The note with it: polyglutamine-induced protein aggregation inhibition assay; stronger effect = higher value; tested at 2.5 µM.
A short description of assay [9]: protection against mutant huntingtin cytotoxicity, PC12 cells, LDH release (AID 1610). The note with it: PC12 mutant huntingtin toxicity, final LDH at 4 uM, stronger effect = lower value.
Assay [10] can be described thus: enhancers of glutamate uptake in motor neurons, MN-1 cell line (AID 1612).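 Further: tested at 1 µM final; 0% = mean of DMSO vehicle wells on each plate; positive means more glutamate uptake than control and negative means less.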 The note with it: MN-1 motor neuron cells, stronger effect = higher value.
The nature of assay [11]: suppressors of polyglutamine aggregation in yeast, 75Q-TubH (AID 1616). The following applies: S. cerevisiae 75Q-TubH polyglutamine aggregation suppression; stronger effect = higher value.
Assay [12] deals with ATP-dependent translocase ABCB1 (Homo sapiens) (UniProt P08183). As to the kind of experiment: MDR1 (ABCB1) efflux transporter inhibition, cell-based (AID 377; in the data active means fluorescence slope change above about 50%). The note with it: MDR1-expressing cells, fluorescent substrate accumulation slope; stronger effect = higher value; concentration not given here.
Assay [13] addresses NAD(+) hydrolase SARM1 (Homo sapiens) (UniProt Q6SZW1). The assay can be described thus: SARM1 TIR NADase inhibitors, cell lysate, NAD-Glo luminescence (AID 1508614;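 active means compound whose remaining NAD level is above about 45 nM, limit read from the data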). The following applies: SAM-TIR HEK293T lysate NADase, at 1 µM, stronger effect = higher value.
The target of assay [14] is Mitogen-activated protein kinase 7 (Homo sapiens) (UniProt Q13164). The assay can be described thus: ERK5 transactivation activators in reporter cells, primary screen, cell-based, HTS (AID 1508626;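 active means luciferase signal above three times the same-plate solvent-only control wells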;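 further: luciferase driven by Gal4-ERK5 fusion binding five Gal4 sites before minimal TATA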). The following applies: HeLa Gal4-ERK5 transactivation, 18 h, at 5 µM, stronger effect = higher value.
The nature of assay [15]: reducers of polyQ inclusions in PC12 cells, cell-based, NGF-treated PC12, GFPQ80 (AID 1614).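 Further: lower means fewer inclusions and 0 means no inclusions at all.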 The following applies: PC12 NGF-treated GFP-polyQ80 inclusion reduction.
Assay [16] can be described thus: viability rescue of complex I mutant cybrids, primary screen, cell-based, galactose medium, ATP luminescence (AID 1645843;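 active means z-score of at least 1.8 in each of two replicates, scored against plate mean and spread of sample wells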;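 further: positive z means more ATP and so rescue of galactose-driven cybrid death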). The following applies: complex I mutant cybrid cells, 72 h, stronger effect = higher value.
Assay [17] in a line: kinase inhibitors against Plasmodium liver-stage infection, cell-based, known kinase inhibitor set, luminescence, hepatoma host viability (AID 624392; call rule not given here;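 further: infected cells incubated roughly two days before readout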). The following applies: Plasmodium liver stage in hepatoma cells, luciferase luminescence, concentration not given here; liver cell % of control: measured here: host liver cell viability; parasite % of control: stronger effect = lower value.

Assay [18] is described as follows: hESC survival regulators, cell-based (AID 493140; call rule not given here;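 further: cells exposed to compounds for four days before counting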). The note with it: human embryonic stem cell survival screen; stronger effect = higher value.
The mark [19] stands for this setting: stronger effect = lower value, cell number ratio, induced over uninduced.
The mark [20] stands for this setting: measured here: relative caspase fold change +Dox/-Dox.
Where [21] appears, read: measured here: total cells with miR-34 induction, stronger effect = lower value.
[22] abbreviates: measured here: total cells without miR-34 induction.
Setting [23] is: MELAS cybrid survival, CellTiter-Glo 48 h, stronger effect = higher value.
Where [24] appears, read: Rieske KO mouse fibroblast survival, CellTiter-Glo 72 h.

The text below walks through data of PubChem BioAssay.

“And” between values parts separate entries of the source, which are not always exact repeats. Equal values may be shown once. Records with an inconclusive call do not appear. For some assays here: Potency and affinity values are given separately. Some structures have more than one record in an assay (separate samples or runs), and their calls can disagree. The source made the active and inactive calls.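 How the source made its calls, unless noted: active means compounds whose cell count with miR-34 switched on is under 0.7 times the count with it off; inactive means the rest.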

Broadly, the viability is a read-out of living cells in per cent, often relative to untreated cells. What is called inhibition is the relative decrease from the control value, in per cent.

Sequence of NAD(+) hydrolase SARM1 (Homo sapiens) (Q6SZW1 whole entry, looked up, the tested form may be a part): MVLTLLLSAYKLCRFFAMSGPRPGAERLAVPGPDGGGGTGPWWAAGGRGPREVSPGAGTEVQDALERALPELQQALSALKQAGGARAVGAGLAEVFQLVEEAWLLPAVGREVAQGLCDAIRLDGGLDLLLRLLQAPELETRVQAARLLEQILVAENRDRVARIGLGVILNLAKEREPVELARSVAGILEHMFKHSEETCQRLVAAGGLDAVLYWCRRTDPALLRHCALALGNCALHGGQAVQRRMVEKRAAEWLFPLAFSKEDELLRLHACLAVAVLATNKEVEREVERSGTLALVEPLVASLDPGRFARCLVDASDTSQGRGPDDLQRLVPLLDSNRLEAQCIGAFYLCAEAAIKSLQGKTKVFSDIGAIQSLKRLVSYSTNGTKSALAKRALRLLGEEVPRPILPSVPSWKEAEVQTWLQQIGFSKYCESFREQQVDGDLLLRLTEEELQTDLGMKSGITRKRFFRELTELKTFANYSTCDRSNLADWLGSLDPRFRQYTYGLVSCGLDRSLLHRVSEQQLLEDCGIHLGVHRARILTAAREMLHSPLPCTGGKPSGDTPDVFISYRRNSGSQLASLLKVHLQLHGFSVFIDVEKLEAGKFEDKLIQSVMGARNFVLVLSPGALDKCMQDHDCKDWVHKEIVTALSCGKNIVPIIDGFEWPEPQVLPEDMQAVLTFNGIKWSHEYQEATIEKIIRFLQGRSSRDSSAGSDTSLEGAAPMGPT
Sequence of Mitogen-activated protein kinase 7 (Homo sapiens) (Q13164 whole entry, looked up, the tested form may be a part): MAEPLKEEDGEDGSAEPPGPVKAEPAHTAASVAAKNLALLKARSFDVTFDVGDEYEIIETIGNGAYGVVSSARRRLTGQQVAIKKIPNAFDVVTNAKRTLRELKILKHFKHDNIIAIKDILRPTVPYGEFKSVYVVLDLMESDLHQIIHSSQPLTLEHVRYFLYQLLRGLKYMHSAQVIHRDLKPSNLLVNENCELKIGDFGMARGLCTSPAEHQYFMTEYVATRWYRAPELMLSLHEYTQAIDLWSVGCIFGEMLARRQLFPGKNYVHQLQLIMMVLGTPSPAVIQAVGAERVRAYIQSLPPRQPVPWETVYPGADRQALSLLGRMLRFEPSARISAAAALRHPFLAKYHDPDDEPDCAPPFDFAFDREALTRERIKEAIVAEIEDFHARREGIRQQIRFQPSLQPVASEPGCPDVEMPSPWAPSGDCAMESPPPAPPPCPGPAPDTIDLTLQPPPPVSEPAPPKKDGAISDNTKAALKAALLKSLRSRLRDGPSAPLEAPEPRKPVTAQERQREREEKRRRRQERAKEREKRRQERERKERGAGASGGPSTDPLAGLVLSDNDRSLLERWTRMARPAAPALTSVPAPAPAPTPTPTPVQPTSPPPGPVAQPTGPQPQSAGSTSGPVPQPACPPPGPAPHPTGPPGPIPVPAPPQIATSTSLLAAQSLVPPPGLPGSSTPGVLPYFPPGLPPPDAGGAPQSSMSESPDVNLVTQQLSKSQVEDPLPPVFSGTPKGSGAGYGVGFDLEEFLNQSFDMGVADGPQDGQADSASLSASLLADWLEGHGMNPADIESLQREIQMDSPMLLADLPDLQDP
Sequence of ATP-dependent translocase ABCB1 (Homo sapiens) (P08183 whole entry, looked up): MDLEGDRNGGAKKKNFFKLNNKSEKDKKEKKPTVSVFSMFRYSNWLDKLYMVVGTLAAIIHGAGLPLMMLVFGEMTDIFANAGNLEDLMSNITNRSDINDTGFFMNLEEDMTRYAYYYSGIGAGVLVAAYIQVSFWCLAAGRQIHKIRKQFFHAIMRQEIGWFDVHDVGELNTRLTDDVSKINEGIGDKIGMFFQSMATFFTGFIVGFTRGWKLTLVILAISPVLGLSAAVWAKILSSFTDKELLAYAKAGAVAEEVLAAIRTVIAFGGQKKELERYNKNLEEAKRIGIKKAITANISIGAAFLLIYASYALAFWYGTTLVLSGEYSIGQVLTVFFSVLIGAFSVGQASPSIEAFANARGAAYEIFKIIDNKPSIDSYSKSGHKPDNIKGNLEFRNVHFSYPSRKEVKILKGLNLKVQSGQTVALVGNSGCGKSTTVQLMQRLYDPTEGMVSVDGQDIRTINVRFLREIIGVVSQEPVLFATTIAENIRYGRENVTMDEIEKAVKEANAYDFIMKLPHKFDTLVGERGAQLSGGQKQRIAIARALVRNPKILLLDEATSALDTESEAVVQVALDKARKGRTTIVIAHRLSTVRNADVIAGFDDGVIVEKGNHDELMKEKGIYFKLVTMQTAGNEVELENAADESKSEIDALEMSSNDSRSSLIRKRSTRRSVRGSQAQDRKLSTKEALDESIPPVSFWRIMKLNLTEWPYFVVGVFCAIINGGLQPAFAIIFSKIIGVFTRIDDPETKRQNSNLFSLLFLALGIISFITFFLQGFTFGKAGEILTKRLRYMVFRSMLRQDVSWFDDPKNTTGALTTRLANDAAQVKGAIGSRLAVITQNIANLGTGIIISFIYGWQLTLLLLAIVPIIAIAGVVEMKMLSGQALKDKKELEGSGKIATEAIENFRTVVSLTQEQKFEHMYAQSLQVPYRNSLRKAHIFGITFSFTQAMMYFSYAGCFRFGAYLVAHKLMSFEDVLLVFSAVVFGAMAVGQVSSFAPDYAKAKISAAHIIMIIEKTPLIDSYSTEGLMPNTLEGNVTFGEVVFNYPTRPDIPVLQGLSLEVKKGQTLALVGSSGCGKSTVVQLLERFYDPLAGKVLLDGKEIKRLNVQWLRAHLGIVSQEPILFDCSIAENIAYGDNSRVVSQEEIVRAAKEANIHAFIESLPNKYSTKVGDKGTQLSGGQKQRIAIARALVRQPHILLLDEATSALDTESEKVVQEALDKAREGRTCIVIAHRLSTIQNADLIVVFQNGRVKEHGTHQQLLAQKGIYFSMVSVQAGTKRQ

In the case of `C=C1c2c(Cl)ccc(O)c2C(O)=C2C(=O)[C@]3(O)C(O)=C(C(N)=O)C(=O)[C@@H](N(C)C)[C@@H]3[C@@H](O)C12` (some centres undefined), the parasite load remaining in [1] is 61.4% (inactive). Also, the viability in assay [1] came to 104%. Besides, the values for the fold change in assay [2] (setting [19]) and in assay [2] (setting [20]) were 0.684 (active) and 2.93, respectively. Moreover, the cell count in [2] (setting [21]) turned out to be 5870; in assay [2] (setting [22]) it was 8580. Besides, the z-score in assay [3] (setting [23]) is -2.33 (inactive); in assay [3] (setting [24]) it was -2.53.
For `CC(Cc1ccc(O)c(O)c1)C(C)Cc1ccc(O)c(O)c1` (centres undefined), the inhibition in [4] is -3.14%. Further, the score in assay [5] was found to be 0.83. Besides, in assay [6], the rescue above control is -2.86. Moreover, the cytochrome c release ratio in assay [7] stood at 3.11. The inhibition of aggregation in [8] is -17%. The molecule also registered a normalised LDH release in assay [9] of 0.415. Besides, the glutamate uptake change in assay [10] worked out at 67.2%. In assay [11], this molecule gave an aggregation suppression score of 0.665. The fold change was 1.04 (inactive) in [2] (setting [19]) and 1.01 in [2] (setting [20]). Moreover, the figures for the cell count in assay [2] (setting [21]) and in assay [2] (setting [22]) were 5990 and 5750, respectively.
Regarding `C=C1CC[C@H](O)C/C1=C/C=C1\CCC[C@]2(C)[C@@H]([C@H](C)CCCC(C)C)CC[C@@H]12`, the fluorescence slope change in assay [12] was 59.6% (active). The parasite load remaining in assay [1] is 130% (inactive). For the same molecule, in assay [1], the viability was determined as 106%. For the same molecule, the results for the fold change in assay [2] (setting [19]) and in [2] (setting [20]) were 0.889 (inactive) and 1.52, respectively. Besides, the cell count in [2] (setting [21]) is 8940; in [2] (setting [22]) it was 10100. In addition, in assay [13], the remaining NAD is 10 nM (inactive). Further, the luciferase signal in assay [14] is 48 AU (inactive).
`CN1C2CC[C@H]1CC(OC(=O)C(O)c1ccccc1)C2` (some centres undefined): the score in assay [5] came out at 1.13. Also, the rescue above control in assay [6] was -4.02. Further, the glutamate uptake change in assay [10] is -10.2%. In addition, in [15], the inclusion score was found to be 2. The molecule further yielded an aggregation suppression score in [11] of 1.37. The fold change in [2] (setting [19]) is 0.844 (inactive); in assay [2] (setting [20]) it was 1.44. For the same molecule, the cell count was 10300 in [2] (setting [21]) and 12200 in assay [2] (setting [22]).
For `O=[N+]([O-])OCC(CO[N+](=O)[O-])O[N+](=O)[O-]`, in assay [1], the parasite load remaining was 15.2% (inactive). Also, the viability in assay [1] stood at 94.3%. In addition, the fold change in assay [2] (setting [19]) is 0.846 (inactive); in assay [2] (setting [20]), 4.5. The cell count in [2] (setting [21]) stood at 10800; in assay [2] (setting [22]), 12700. The remaining NAD in assay [13] is 10 nM (inactive).
Regarding `C=C1C(=CC=C2CCC[C@@]3(C)C2CCC3C(C)CCCC(C)(C)O)CC(O)CC1O` (some centres undefined), the figures for the fold change in assay [2] (setting [19]) and in [2] (setting [20]) were 0.912 (inactive) and 1.66, respectively. Besides, the values for the cell count in assay [2] (setting [21]) and in [2] (setting [22]) were 9420 and 10300, respectively. The z-score in [16] is -1.52 (inactive).
For the molecule `Cc1ccc([N+](=O)[O-])cc1S(=O)(=O)N(C)N=Cc1cnc2ccc(Br)cn12`, the liver cell % of control in assay [17] was 52.2% and 52.1% and 55.5%. In assay [17], the parasite % of control was 4.51% (inactive) and 2.82% (inactive) and 2.1% (active). Further, the fold change in assay [2] (setting [19]) was 0.935 (inactive); in assay [2] (setting [20]), 0.896. The cell count in [2] (setting [21]) was 837; in [2] (setting [22]) it was 896. Besides, the z-score in [3] (setting [23]) was -0.394 (inactive); in [3] (setting [24]), -2.82.
For the molecule `COc1ccc(-c2cc(=O)c3c(O)cc(O)cc3o2)cc1`, the inhibition in assay [4] was -17.1%. Besides, in [5], the score worked out at 1.2. The rescue above control in assay [6] is 10.4. For the same molecule, in assay [7], the cytochrome c release ratio turned out to be 0.89. Also, the inhibition of aggregation in [8] was determined as 41.2%. The glutamate uptake change in assay [10] is -9.64%. Besides, the inclusion score in assay [15] is 2. Also, in assay [11], the aggregation suppression score was found to be 0.73. In addition, in [18], the survival is 3.33 (inactive). Moreover, in assay [1], the parasite load remaining was 73.8% (inactive) and 91.5% (inactive). Also, in [1], the viability is 92.5% and 92.4%. Besides, the values for the fold change in [2] (setting [19]) and in [2] (setting [20]) were 0.79 (inactive) and 1.12, respectively. Further, the cell count in [2] (setting [21]) stood at 7540; in [2] (setting [22]), 9550. Besides, the luciferase signal in assay [14] is 40 AU (inactive).
